Experiments:
Details in all cases: concentration: 1 μM,replicates: in singlicate; n = 1
[1] = tested on: TYK2(JH2domain-pseudokinase)
[2] = tested on: TYRO3
[3] = tested on: ULK1
[4] = tested on: ULK2
[5] = tested on: T1, VEGFR2
T1 construct: gene KDR

[6] = tested on: T2, VPS34
T2 construct: gene PIK3C3

[7] = tested on: VRK2
[8] = tested on: WEE1
[9] = tested on: WNK1
[10] = tested on: WNK2
[11] = tested on: WNK3
[12] = tested on: WNK4
[13] = tested on: T3, YANK1
T3 construct: gene STK32A

[14] = tested on: T4, YANK2
T4 construct: gene STK32B

[15] = tested on: T5, YANK3
T5 construct: gene STK32C

[16] = tested on: T6, YES
T6 construct: gene YES1

[17] = tested on: T7, YSK1
T7 construct: gene STK25

[18] = tested on: T8, YSK4
T8 construct: gene MAP3K19

[19] = tested on: ULK3
[20] = tested on: WEE2
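Also: KINOMEscan kinase panel screen.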

Row | Compound | %Inh [1] [%] | %Inh [2] [%] | %Inh [3] [%] | %Inh [4] [%] | %Inh [5] [%] | %Inh [6] [%] | %Inh [7] [%] | %Inh [8] [%] | %Inh [9] [%] | %Inh [10] [%] | %Inh [11] [%] | %Inh [12] [%] | %Inh [13] [%] | %Inh [14] [%] | %Inh [15] [%] | %Inh [16] [%] | %Inh [17] [%] | %Inh [18] [%] | %Inh [19] [%] | %Inh [20] [%]
1 | CNC(=O)c1ccccc1Sc1ccc2c(/C=C/c3ccccn3)n[nH]c2c1 | 0 | 0 | 20 | 58 | 99.9 | 3 | 0 | 0 | 0 | 11 | 0 | 0 | 19 | 0 | 0 | 0 | 0 | 78 | – | –
2 | CCN(CC)CCOc1ccc(Nc2ncc3cc(-c4c(Cl)cccc4Cl)c(=O)n(C)c3n2)cc1 [SB-601273] | 25 | 100 | 92.4 | 95.2 | 97.6 | 44 | 46 | 99.9 | 26 | 86 | 66 | 42 | 95.1 | – | 27 | 100 | 37 | 99.2 | 59 | 99.7
3 | Cl.Cl.NC[C@H](Cc1ccc(C(F)(F)F)cc1)NC(=O)c1cc(Br)c(-c2ccnc3[nH]ccc23)s1 [GSK1487252] | 16 | 0 | 5 | 19 | 34 | 0 | 0 | 0 | 10 | 0 | 13 | 39 | 56 | 69 | 13 | 19 | 30 | 88 | 6 | 0
4 | O=C(NCCNc1ccnc(NCc2ccc(F)cc2)n1)c1cc2ccccc2s1 [GSK1379944] | 10 | 4 | 3 | 0 | 0 | 0 | 0 | 3 | 10 | 1 | 4 | 3 | 19 | 0 | 7 | 11 | 0 | 27 | 0 | 19
5 | C[C@@H]1CCN(C(=O)CC#N)C[C@@H]1N(C)c1ncnc2[nH]ccc12 | – | 0 | 0 | 0 | 0 | 0 | 0 | 0 | 0 | 0 | 0 | 0 | – | 0 | 0 | 0 | 0 | 8 | 0 | 2
6 | Cl.Cl.NC[C@H](CC1CCCCC1)NC(=O)c1cc(Br)c(-c2ccnc3[nH]ccc23)s1 [GSK1581427] | 5 | 0 | 28 | 0 | 7 | 0 | 0 | 3 | 0 | 3 | 5 | 0 | 42 | 0 | 18 | 1 | 0 | 99.6 | 10 | 10
7 | Cc1occc1-c1nc(N)c(OC[C@@H](N)Cc2c[nH]c3ccccc23)cc1-c1cc2c(C)n[nH]c2cn1 [GSK1660450] | 0 | 0 | 33 | 22 | 0 | 18 | 90.1 | 0 | 0 | 5 | 0 | 0 | 96.6 | 95.2 | 93.1 | 40 | 57 | 99.7 | 11 | 15
8 | CN(C)CCOc1ccc(-c2cc(-c3c[nH]nc3-c3ccccn3)ccn2)cc1 [GW835314] | 21 | 8 | 0 | 31 | 6 | 0 | 0 | 0 | 9 | 13 | 0 | 0 | 89 | 0 | 0 | 55 | 0 | 28 | 4 | 11
9 | CCN(CC)CCCCNc1ncc2cc(-c3c(Cl)cccc3Cl)c(NC(=O)NC(C)(C)C)nc2n1 | 0 | 8 | 0 | 29 | 90.4 | 12 | 0 | 3 | 0 | 51 | 0 | 0 | 53 | 32 | 0 | 94.6 | 58 | 49 | 0 | 3
10 | C[C@@H](Oc1cc(-c2cnn(C3CCNCC3)c2)cnc1N)c1c(Cl)ccc(F)c1Cl | 43 | – | 67 | 53 | 22 | 0 | 11 | 0 | 11 | 46 | 0 | 8 | 6 | 0 | 0 | 17 | 0 | 72 | 32 | 0
11 | C[C@H]1Oc2cc(cnc2N)-c2c(nn(C)c2C#N)CN(C)C(=O)c2ccc(F)cc21 | 0 | 5 | 0 | 0 | 3 | 0 | 42 | 0 | 0 | 2 | 0 | 0 | 0 | 12 | 3 | 2 | 0 | 0 | 0 | 16
12 | CCn1c(-c2nonc2N)nc2c(C#CC(C)(C)O)nc(OCCN)cc21.Cl.Cl [GSK902056] | 9 | 0 | 33 | 0 | 0 | 0 | 0 | 6 | 12 | 24 | 28 | 2 | 12 | 0 | 35 | 19 | 0 | 99.7 | 13 | 15
13 | Cc1n[nH]c2ccc(-c3cc(OC[C@@H](N)Cc4ccccc4)cnc3-c3ccoc3)cc12.O=C(O)C(F)(F)F.O=C(O)C(F)(F)F [GSK507358] | 19 | 0 | 0 | 8 | 0 | 0 | 33 | 35 | 8 | 11 | 0 | 6 | 72 | 90.5 | 47 | 22 | 22 | 99.8 | 22 | 15
14 | C=CC(=O)Nc1cc2c(Nc3ccc(F)c(Cl)c3)ncnc2cc1OCCCN1CCOCC1 [GW781483] | 21 | 29 | 0 | 17 | 0 | 6 | 0 | 0 | 16 | 0 | 20 | 0 | 17 | 0 | 0 | 15 | 0 | 49 | 14 | 20
15 | CN(C)CC(O)COc1ccc(Nc2nccc(-c3cnn4nc(N5CCOCC5)ccc34)n2)cc1 (centres unmarked) [GW767488] | 97.3 | 10 | 98.8 | 96.3 | 20 | 95.4 | 0 | 8 | 18 | 0 | 18 | 0 | 29 | 0 | 0 | 0 | 17 | 90 | 61 | 0
16 | CC(C)N1C(=O)Cc2cc(Nc3ncc(C(F)(F)F)c(NCc4cccc(S(C)(=O)=O)c4)n3)ccc21 | 29 | 0 | 60 | 54 | 74 | 55 | 39 | 38 | 0 | 1 | 0 | 23 | 6 | 0 | 0 | 9 | 0 | 99.8 | 59 | 7
17 | Cl.Cl.Nc1nc(-c2ccc3c(N)n[nH]c3c2)cc(N2CCCC(NC(=O)c3ccccc3)C2)n1 (centres unmarked) [GSK2286775] | 38 | 0 | 11 | 2 | 9 | 0 | 0 | 18 | 37 | 10 | 19 | 0 | 0 | 0 | 0 | 14 | 22 | 36 | 36 | 0
18 | CC(C)Nc1cc(-c2ccc3c(N)n[nH]c3c2)nc(N)n1 [GSK2221681] | 8 | 0 | 76 | 22 | 4 | 0 | 0 | 8 | 0 | 0 | 0 | 0 | 37 | 0 | 2 | 4 | 14 | 41 | 9 | 0
19 | Cc1ccc2c(-c3ccncc3)c(-c3ccc(F)cc3)nn2c1.Cl [GW461484] | 2 | 0 | 7 | 0 | 2 | 0 | 0 | 3 | 0 | 0 | 26 | 22 | 31 | 15 | 12 | 0 | 7 | 0 | 23 | 1
20 | Cl.Oc1cc(-c2nc(-c3ccccc3)[nH]c2-c2ccncc2)ccc1Cl [SB-386023] | 0 | 58 | 7 | 25 | 20 | 14 | 0 | 0 | 0 | 0 | 0 | 38 | 0 | 26 | 0 | 31 | 0 | 0 | 25 | 11
21 | Cc1cc(C(=O)Nc2ccc(Oc3ccc4nc(NC(=O)C5CC5)cn4n3)cc2)nn1-c1ccccc1 | 0 | 37 | 0 | 0 | – | 0 | 0 | 15 | 0 | 0 | 0 | 10 | 0 | 3 | 0 | 25 | 1 | 1 | 0 | 7
22 | COc1ccc(C[C@@H](CN)NC(=O)c2cc(Br)c(-c3ccnc4[nH]ccc34)s2)cc1.Cl.Cl [GSK1389063] | 23 | 0 | 40 | 16 | 58 | 35 | 47 | 0 | 11 | 32 | 5 | 0 | 71 | 46 | 50 | 22 | 100 | 99.6 | 12 | 18
23 | Nc1nc(Nc2ccccc2)cc(-c2ccc3c(N)n[nH]c3c2)n1 [GSK2225749] | 45 | 0 | 92.8 | 62 | 5 | 3 | 0 | 0 | 5 | 0 | 7 | 0 | 15 | 0 | 6 | 0 | 0 | 46 | 16 | 0
24 | O=C(NCCCN1CCOC1=O)c1cnc(NCc2cc(Cl)ccc2Cl)nc1NC1CCCC1 | 0 | 46 | 0 | 0 | 0 | 0 | 7 | 0 | 0 | 0 | 0 | 18 | 0 | 0 | 2 | 31 | 0 | 11 | 0 | 0
25 | Cc1cc2cn[nH]c2cc1-c1cccc2c(N)c(C(N)=O)nnc12 | 65 | 15 | 28 | 30 | 13 | 19 | 21 | 12 | 21 | 3 | 23 | 11 | 26 | 0 | 0 | 0 | 0 | 71 | 50 | 29
26 | Cc1ccc(-n2nc(C(C)(C)C)cc2NC(=O)Nc2ccc(OCCN3CCOCC3)c3ccccc23)cc1 [GW839464] | 0 | 37 | 0 | 0 | 37 | 21 | 0 | 0 | 0 | 1 | 0 | 0 | 0 | 0 | 0 | 32 | 0 | 0 | 0 | 14
27 | NC(=O)c1cc(-c2ccccc2)cc2c(C3CCNCC3)c[nH]c12 [GSK301362] | 99.7 | 1 | 23 | 29 | 0 | 0 | 0 | 14 | 11 | 6 | 17 | 41 | 4 | 0 | 26 | 24 | 1 | 50 | 18 | 11

Reference: PMC5540273 (PLoS ONE, 2017)
